Inconclusive results are not listed. Activity calls are given as the source filed them. Calls come from the whole dose curve; as a rule, active = well fitted cell-killing curve with a large enough effect; inconclusive = small, poorly fitted or top-dose-only effect, or effect the other way; inactive = no such curve, though single readings can be large or run the other way.
test: Quantitative High-Throughput drug screen in 47 multiple myeloma cell lines against the NCATS MIPE library collection: OCIMY7_PLB cell viability assay (AID 1918987); conditions: OCI-MY7 myeloma viability, CellTiter-Glo ATP, 48 h; series mostly up to 45.8 µM; viability (% of DMSO): at the top concentration; note: nearly all actives have a fitted effect of over 65% in size
Source text: (§1) PI: Beverly A. Mock Ph.D.
(§2) Laboratory of Cancer Biology and Genetics,
(§3) Center for Cancer Research, National Cancer Institute,
(§4) National Institute of Health, Bethesda, Maryland
(§5) Drug resistance and disease progression are common in multiple myeloma (MM) patients, underscoring the need for new therapeutic combinations. […] We hypothesized that effective combinations would reduce MYC expression and enhance p16 activity. […] These preclinical data identify potentially useful drug combinations for evaluation in drug-resistant MM and reveal potential mechanisms of combined drug sensitivity.
(§6) Described herein is the primary MIPE qHTS used to cherrypick compounds. Validated compounds were then further tested for potential synergistic activiy.
(§7) [1] Peat TJ, Gaikwad SM, Dubois W, Gyabaah-Kessie N, Zhang S, Gorjifard S, Phyo Z, Andres M, Hughitt VK, Simpson RM, Miller MA, Girvin AT, Taylor A, Williams D, D'Antonio N, Zhang Y, Rajagopalan A, Flietner E, Wilson K, Zhang X, Shinn P, Klumpp-Thomas C, McKnight C, Itkin Z, Chen L, Kazandijian D, Zhang J, Michalowski AM, Simmons JK, Keats J, Thomas CJ, Mock BA. Drug combinations identified by high-throughput screening promote cell cycle transition and upregulate Smad pathways in myeloma. Cancer Lett. 2023 Aug 1;568:216284. doi: 10.1016/j.canlet.2023.216284. Epub 2023 Jun 24. PMID: 37356470; PMCID: PMC10408729.
(§8) SEQUENCE No. (e.g., 1, 2, 3, etc.); […] (e.g., Cells, Incubation, Reagent, etc.); VALUE and DESCRIPTION.
(§9) 1; Cells; 5 uL; white, solid bottom 1536-well Greiner assay plate.
(§10) 2; Compounds; 23 nL; Kalypsis pin tool (Wako USA) equipped with a 1536-well pin head to transfer to the assay plates.
(§11) 3; Incubation; 48 hours; 37C incubation.
(§12) 4; Reagent;5uL; CellTiter Glo (Promega).
(§13) 5; Detector; 425V; Luminescence; Viewlux PerkinElmer.
(§14) NOTES (numbers refer to Sequence numbers above)
(§15) 1. The cell-based screening methods employed in this study were like those previously published. Briefly, the corresponding myeloma cell lines were screened in 1,536-well plates with 500 cells, 5-uL per well for inhibition of cell viability (assessed by measuring ATP levels with CellTiterGlo).
(§16) 2. NCATS MIPE 4.0 library of approved and investigational drugs were added using the Kalypsis pin tool. Wells treated with DMSO only for 100% viability and media only for 0% viability were used as controls.
(§17) 3. The assay plates were covered and incubated for 48 hours in a 37C, 5% CO2 incubator with controlled humidity.
(§18) 4. After 48 hours, CellTilter-GloTM luminescent substrate mix (Promega) reagent was added to the assay plate and plates we incubated for 5 min at room temperature.
(§19) 5. Signal was measured as median relative luminescence units on a ViewLux (PerkinElmer) multiplate reader.
(§20) [1] Heske CM, Davis MI, Baumgart JT, Wilson K, Gormally MV, Chen L, Zhang X, Ceribelli M, Duveau DY, Guha R, Ferrer M, Arnaldez FI, Ji J, Tran HL, Zhang Y, Mendoza A, Helman LJ, Thomas CJ. Matrix Screen Identifies Synergistic Combination of PARP Inhibitors and Nicotinamide Phosphoribosyltransferase (NAMPT) Inhibitors in Ewing Sarcoma. Clin Cancer Res. 2017 Dec 1;23(23):7301-7311. doi: 10.1158/1078-0432.CCR-17-1121. Epub 2017 Sep 12. PMID: 28899971; PMCID: PMC6636827.
Potency is the fitted concentration of half-maximal effect.

Row | SMILES | Potency | viability (% of DMSO)
1 | C[C@]12CCC(=O)C=C1CC[C@@H]1[C@H]3CC[C@](C)(O)[C@@]3(C)CC[C@@H]12 | 30.3 µM (active) | 
2 | CN1C(=O)CCS(=O)(=O)C1c1ccc(Cl)cc1 (stereo not drawn) |  | 161% (inactive)
3 | C[C@]12CC[C@H]3[C@@H](CC[C@@]45O[C@H]4C(O)=C(C#N)C[C@]35C)[C@H]1CC[C@H]2O | 5.26 µM (active) | 
4 | O=C(O)CCCc1ccc(N(CCCl)CCCl)cc1 | 4.69 µM (active) | 
5 | C[C@](O)(CS(=O)(=O)c1ccc(F)cc1)C(=O)Nc1ccc(C#N)c(C(F)(F)F)c1 | 0.469 µM (active) | 

test: Quantitative High-Throughput drug screen in 47 multiple myeloma cell lines against the NCATS MIPE library collection: OCIMY5_PLB cell viability assay (AID 1918988); conditions: OCI-MY5 myeloma viability, ATP luminescence, 48 h; series mostly up to 45.8 µM; viability, % of control: at the top concentration; note: nearly all actives have a fitted effect of over 65% in size
Source text: as §1, §2, §3, §4, §5, §6, §7, §8, §9, §10, §11, §12, §13, §14, §15, §16, §17, §18, §19, §20

Row | SMILES | Potency | viability, % of control
6 | C[C@]12CCC(=O)C=C1CC[C@@H]1[C@H]3CC[C@](C)(O)[C@@]3(C)CC[C@@H]12 | 48.1 µM (active) | 
7 | CN1C(=O)CCS(=O)(=O)C1c1ccc(Cl)cc1 (stereo not drawn) |  | 163% (inactive)
8 | COc1cc(OC)c(OC)cc1C=O |  | 195% (inactive)
9 | CC(NC(C)(C)C)C(=O)c1cccc(Cl)c1 (stereo not drawn) | 13.2 µM (active) | 
10 | O=C(O)CCCc1ccc(N(CCCl)CCCl)cc1 |  | 194% (inactive)
11 | CCC1(c2ccc(N)cc2)CCC(=O)NC1=O (stereo not drawn) |  | 141% (inactive)
12 | C[C@](O)(CS(=O)(=O)c1ccc(F)cc1)C(=O)Nc1ccc(C#N)c(C(F)(F)F)c1 | 0.372 µM (active) | 

test: Quantitative High-Throughput drug screen in 47 multiple myeloma cell lines against the NCATS MIPE library collection: OPM1_PLB cell viability assay (AID 1918989); conditions: CellTiter-Glo, 48 h; series mostly up to 45.8 µM; viability (% of control): at the top concentration; note: nearly all actives have a fitted effect of over 40% in size
Outline: (§21)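 Viability after 48 h drug exposure was measured as ATP-dependent luminescence. Cells, 500 per well, sat at 37 °C under 5% CO2; DMSO wells set 100%, media-only wells 0%.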

Row | SMILES | viability (% of control) | Potency
13 | C[C@]12CCC(=O)C=C1CC[C@@H]1[C@H]3CC[C@](C)(O)[C@@]3(C)CC[C@@H]12 | 143% [at 92.2 µM] (inactive) | 
14 | CN1C(=O)COc2c(C(=O)NC3CN4CCC3CC4)cc(Cl)cc21 (stereo not drawn) | 126% (inactive) | 
15 | O=P1(N(CCCl)CCCl)NCCCO1 (stereo not drawn) |  | 13.2 µM (active)
16 | CN1C(=O)CCS(=O)(=O)C1c1ccc(Cl)cc1 (stereo not drawn) | 138% (inactive) | 
17 | CC(C)c1cccc(C(C)C)c1O | 155% (inactive) | 
18 | COc1cc(OC)c(OC)cc1C=O | 135% (inactive) | 
19 | C[C@]12CC[C@H]3[C@@H](CC[C@@]45O[C@H]4C(O)=C(C#N)C[C@]35C)[C@H]1CC[C@H]2O | 124% (inactive) | 
20 | CC(C)C[C@H](CN)CC(=O)O | 142% (inactive) | 
21 | CCC1(c2ccc(N)cc2)CCC(=O)NC1=O (stereo not drawn) | 135% (inactive) | 
22 | C[C@](O)(CS(=O)(=O)c1ccc(F)cc1)C(=O)Nc1ccc(C#N)c(C(F)(F)F)c1 |  | 1.87 µM (active)
23 | C[C@]12CC[C@@H]3c4ccc(OC(=O)N(CCCl)CCCl)cc4CC[C@H]3[C@@H]1CC[C@@H]2OP(=O)(O)O | 141% (inactive) | 

test: Quantitative High-Throughput drug screen in 47 multiple myeloma cell lines against the NCATS MIPE library collection: SKMM1_PLB cell viability assay (AID 1919863); conditions: SKMM1 myeloma viability, CellTiter-Glo ATP, 48 h; viability: hits give low values; note: nearly all actives have a fitted effect of over 35% in size
Outline: as §21

Row | SMILES | Potency | viability
24 | C[C@]12CCC(=O)C=C1CC[C@@H]1[C@H]3CC[C@](C)(O)[C@@]3(C)CC[C@@H]12 | 30.3 µM (active) | 
25 | CN1C(=O)COc2c(C(=O)NC3CN4CCC3CC4)cc(Cl)cc21 (stereo not drawn) |  | 152% (inactive)
26 | CN1C(=O)CCS(=O)(=O)C1c1ccc(Cl)cc1 (stereo not drawn) |  | 109% (inactive)
27 | CC(C)c1cccc(C(C)C)c1O |  | 119% (inactive)
28 | CC(NC(C)(C)C)C(=O)c1cccc(Cl)c1 (stereo not drawn) |  | 112% (inactive)
